Results taken from PubChem BioAssay (NCATS).
Records with an inconclusive call do not appear. Where a call stands in place of a potency, no number is given. Calls of active or inactive are those of the source. Calls follow the shape of the dose curve; as a rule, active = well fitted inhibition curve with a large enough effect; inconclusive = small, poorly fitted or top-dose-only effect; inactive = flat fitted curve, though single readings scatter. Non-standard residues stand in square brackets, D forms with d. Residues, ends and D or L forms follow the SMILES beside them. Dip = N[C@H](C(=O)O)C(c1ccccc1)c1ccccc1

Assay: BET inhibitor-based combinations targeting novel dependencies in MECOM-rearranged (r) AML: AML-194 cell line (AID 2202237; also: nearly all actives have a fitted effect of over 40% in size)
Settings: AML-194 (MECOM-r AML) viability, CellTiter-Glo, 48 h; series mostly up to 46 µM
Procedure, shortened: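 Viability of cells (500 per well) is scored by luminescent CellTiter-Glo at 48 hr post-dosing. Eleven-point titrations are normalized to DMSO and empty controls and reduced to AUC values.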
Potency is read from the fitted curve at half-maximal effect.

SMILES	Potency
C/C=C/C[C@@H](C)C(=O)[C@H]1C(=O)N[C@@H](C(C)C)C(=O)N(C)CC(=O)N(C)[C@@H](CC(C)C)C(=O)N[C@@H](C(C)C)C(=O)N(C)[C@@H](CC(C)C)C(=O)N[C@@H](C)C(=O)N[C@H](C)C(=O)N(C)[C@@H](CC(C)C)C(=O)N(C)[C@@H](CC(C)C)C(=O)N(C)[C@@H](C(C)C)C(=O)N1C	10.2 µM (active)
C=CC(=O)N1CC(N2CCN(C(=O)CNc3cc(C4(C)CC4)c(Cl)cc3O)CC2)C1	inactive
CCN(CC)C(=O)Cc1csc(NS(=O)(=O)c2cccc(Cl)c2C)n1	inactive
C=C1C[C@H]2C=Nc3cc(OCCCOc4cc5c(cc4OC)C(=O)N4CC(=C)C[C@H]4C=N5)c(OC)cc3C(=O)N2C1	0.0015 µM (active)
CN1C(=O)N(c2cc(Cl)cc(Cl)c2)C(=O)[C@]12CN(Cc1cc(C(=O)O)cs1)C[C@H]2c1ccc(C#N)cc1	inactive
Cc1noc(-c2ccc(-c3ccc(C4(C(=O)O)CC4)cc3)cc2)c1NC(=O)O[C@H](C)c1ccccc1	inactive
C#C[C@]1(O)CC[C@H]2[C@@H]3CCc4cc(O)ccc4[C@H]3CC[C@@]21C	20.9 µM (active)
NS(=O)(=O)c1ccc(NC(=S)N2CCN(C/C=C/c3ccccc3)CC2)cc1	inactive
CCCCCCCCCCCCCC(=O)N[C@H](CO)[C@H](O)c1ccc([N+](=O)[O-])cc1	inactive
CC(C)c1onc(-c2c(Cl)cccc2Cl)c1COc1ccc(/C=C/c2cccc(C(=O)O)c2)c(Cl)c1	inactive
Cc1nc(C)c(CN2CCN(C(c3ccc(F)cc3)c3ccc(F)cc3)CC2)nc1C	20.9 µM (active)
COc1c(Nc2ncc(Cl)c(N[C@H]3[C@H](C(N)=O)[C@@H]4C=C[C@@H]3C4)n2)ccc2c1CCC(N1CCOCC1)CC2 (stereo partly specified)	inactive
COc1ccc2c(c1)[C@]1(C[C@H]1c1ccc3c(/C=C/c4ccc(CN5C[C@@H](C)O[C@@H](C)C5)cc4)n[nH]c3c1)C(=O)N2	0.132 µM (active)
CC(=O)N1CCN(c2ccc(NC(=O)Cc3cnc(-c4ccnc(F)c4)c(C)c3)nc2)CC1	inactive
Cc1c(O)cccc1C(=O)NC(CSc1ccccc1)C(O)CN1CC2CCCCC2CC1C(=O)NC(C)(C)C (stereo unspecified)	26.3 µM (active)
NCCCC[C@H](NC(=O)[C@@H](NC(=O)[C@H](Cc1c[nH]c2ccccc12)NC(=O)[C@H](CCCCN)NC(=O)[C@H](CCCCN)NC(=O)[C@H](Cc1c[nH]c2ccccc12)NC(=O)[C@H](Cc1c[nH]c2ccccc12)NC(=O)[C@H](CCCCN)NC(=O)[C@@H](N)CCCCN)C(c1ccccc1)c1ccccc1)C(N)=O (H-KKWWKKW[Dip]K-NH2)	inactive
O=C(Nc1cnccc1Cl)N1CCN(Cc2ccc3c(c2)OC(F)(F)O3)CC1	inactive
Cc1ccc(NC(=O)[C@H]2CCCN(C(=O)c3c(C)cccc3F)[C@H]2c2ccc(NC3CCCC3)cc2)cc1C(F)(F)F	inactive
CCc1cnn2c(NCc3ccc[n+]([O-])c3)cc(N3CCCC[C@H]3CCO)nc12	0.0372 µM (active)
CC(=O)Nc1ccc(C(=O)NC(C)(C)C)cc1	inactive
Cc1cc(Oc2ccc3nc(COc4ccc(CC5SC(=O)NC5=O)cc4)n(C)c3c2)cc(C)c1N (stereo unspecified)	inactive
OCCOc1ccc(/C(=C(/CCCl)c2ccccc2)c2ccccc2)cc1	inactive
COc1ccc(CC2c3cc(OC)c(OC)cc3CC[N+]2(C)CCC(=O)OCCCCCOC(=O)CC[N+]2(C)CCc3cc(OC)c(OC)cc3C2Cc2ccc(OC)c(OC)c2)cc1OC (stereo unspecified)	inactive
O=C(CCNC(=O)c1ccc(OC(F)(F)F)cc1)N[C@@H]1CCCc2ccccc21	inactive
CC1=C(c2ccc(O)cc2)[C@H](c2ccc(OCCN3CCCCC3)cc2)Oc2cc(O)ccc21	inactive
CCOC(=N)c1nc2ccc3ncnc(Nc4cc(F)c(F)cc4Cl)c3c2s1	6.61 µM (active)
